Laboratory results from PubChem BioAssay.
Active and inactive are the calls of the source.

What was measured:
Albumin (Bos taurus) = Albumin (Bos taurus) (UniProt P02769); test: bovine serum albumin binders on microarray, profiling panel, artefact control for SMM control protein annotation, biochemical, small-molecule microarray, Alexa647 label, 635/667 nm fluorescence (AID 1118); details: BSA-A647 binding, fluorescence 635 nm, higher = more signal;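 further: score merges 667 nm emission intensity and signal-to-noise per printed compound spot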
Chain of Albumin (Bos taurus) (P02769 whole entry, looked up): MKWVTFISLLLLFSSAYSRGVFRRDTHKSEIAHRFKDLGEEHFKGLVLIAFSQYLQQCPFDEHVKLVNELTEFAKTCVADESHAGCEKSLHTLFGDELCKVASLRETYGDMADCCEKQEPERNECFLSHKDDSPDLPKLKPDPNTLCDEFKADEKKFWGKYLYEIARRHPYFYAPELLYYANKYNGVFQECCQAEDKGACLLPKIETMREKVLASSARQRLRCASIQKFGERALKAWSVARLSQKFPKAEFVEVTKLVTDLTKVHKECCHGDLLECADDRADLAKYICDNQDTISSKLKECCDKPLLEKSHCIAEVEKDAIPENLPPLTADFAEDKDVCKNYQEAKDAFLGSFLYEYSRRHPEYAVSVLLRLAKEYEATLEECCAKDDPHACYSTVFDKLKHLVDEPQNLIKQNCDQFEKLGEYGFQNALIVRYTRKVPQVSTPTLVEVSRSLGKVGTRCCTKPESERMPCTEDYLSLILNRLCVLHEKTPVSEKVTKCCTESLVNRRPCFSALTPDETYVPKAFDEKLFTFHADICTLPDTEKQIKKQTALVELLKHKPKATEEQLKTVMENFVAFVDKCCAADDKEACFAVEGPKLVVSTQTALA

[1] = small-molecule microarray binders of probe aXIP, primary screen, biochemical, NeuroSMM set, 635/667 nm fluorescence (AID 1119); details: higher = more signal, called active from +8 up or from −8 down;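 further: probe is the protein aXip251-270 applied at 1 µg/mL to compound-printed slides; binding of probe to printed compounds measured as 667 nm fluorescence plus signal to noise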
[2] = small-molecule binders of probe aNOTCH3, primary screen, biochemical, small-molecule microarray, 635/667 nm fluorescence (AID 1120); details: higher = more signal;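 further: probe is a biotin-tagged antibody raised against NOTCH3 rather than NOTCH3 protein; score merges spot fluorescence near 667 nm with spot signal to noise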
[3] = small-molecule binders of probe aNOTCH2, primary screen, biochemical, small-molecule microarray, 635/667 nm fluorescence (AID 1121); details: higher = more signal;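 further: score merges feature fluorescence read at 667 nm with its signal to noise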
[4] = target: Carbonic anhydrase 2 (Homo sapiens) (UniProt P00918); test: CAII small-molecule binders, profiling panel, biochemical, small-molecule microarray, Alexa647-labelled CAII (AID 1122); details: CAII-A647 binding fluorescence, higher = more signal
[5] = COS7 lysate on small-molecule microarray, probe aHis, 635 nm (AID 1123); details: COS7 cell lysate, fluorescence, higher = more signal;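 further: z-score combines 667nm fluorescence intensity with signal-to-noise per printed compound spot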
[6] = compound binding in COS7 lysate, probe aLAP1, primary screen, cell lysate, small-molecule microarray (AID 1124); details: probe aLAP1, fluorescence, higher = more signal;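 further: lysate comes from COS7 cells expressing LAP1 and is applied at 0.3 µg/mL; score merges spot fluorescence near 667 nm with signal-to-noise over triplicate slides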
Sam68 (KHDRBS1) = test: Sam68 small-molecule binders, primary screen, biochemical, small-molecule microarray, 635 nm fluorescence (AID 1125); details: small-molecule microarray binding, higher = more signal;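 further: score merges 667 nm channel intensity with signal to noise over triplicate slides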
[7] = tested on: Chordin-like protein 2 (CHRDL2); test: CHRDL2 small-molecule binders, primary screen, biochemical, small-molecule microarray, 635 nm fluorescence (AID 1126); details: small-molecule microarray binding, fluorescence 635 nm; higher = more signal;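 further: printed compound slides probed with Chrdl2 protein at 4 µg/mL for 1 h at 4 C; score merges 667 nm emission intensity with signal to noise over three replicate slides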
[8] = target: Concanavalin-A (Canavalia ensiformis) (UniProt P02866); test: ConA small-molecule binders, primary screen, artefact control for SMM control protein annotation, biochemical, small-molecule microarray, Alexa647 label, 635 nm (AID 1127); details: ConA-A647 binding fluorescence, higher = more signal;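 further: z combines 667 nm emission intensity with signal-to-noise across three replicate slides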
Chain of Concanavalin-A (Canavalia ensiformis) (P02866 whole entry, looked up): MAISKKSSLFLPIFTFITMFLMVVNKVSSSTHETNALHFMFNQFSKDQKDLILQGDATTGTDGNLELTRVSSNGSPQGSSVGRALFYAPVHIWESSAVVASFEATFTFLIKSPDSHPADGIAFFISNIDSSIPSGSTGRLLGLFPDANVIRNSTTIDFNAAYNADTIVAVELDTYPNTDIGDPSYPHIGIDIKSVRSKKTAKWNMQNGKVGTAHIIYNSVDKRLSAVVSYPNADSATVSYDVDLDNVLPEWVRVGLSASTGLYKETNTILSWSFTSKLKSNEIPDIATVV

[9] = anti-His antibody binders, primary screen, artefact control for SMM control protein annotation, biochemical, small-molecule microarray, 635 nm fluorescence (AID 1128); details: anti-His Alexa647 antibody binding, higher = more signal;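 further: score merges feature fluorescence with signal-to-noise for each printed compound spot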
[10] = tested on: Human papillomavirus type 1a E7 protein (residues 1-88); test: HPV1a E7 small-molecule binders, primary screen, biochemical, small-molecule microarray, residues 1-88, 635 nm (AID 1129); details: small-molecule microarray binding, fluorescence 635 nm; higher = more signal
[11] = target: Focal adhesion kinase 1 (Homo sapiens) (UniProt Q05397); test: small-molecule microarray binders of FAK, primary screen, biochemical, 635/667 nm fluorescence, BSA, DTT (AID 1130); details: PTK2 binding, 635 nm fluorescence, higher = more signal;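 further: composite of spot emission at 667 nm and signal to noise over triplicate slides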
Chain of Focal adhesion kinase 1 (Homo sapiens) (Q05397 whole entry, looked up): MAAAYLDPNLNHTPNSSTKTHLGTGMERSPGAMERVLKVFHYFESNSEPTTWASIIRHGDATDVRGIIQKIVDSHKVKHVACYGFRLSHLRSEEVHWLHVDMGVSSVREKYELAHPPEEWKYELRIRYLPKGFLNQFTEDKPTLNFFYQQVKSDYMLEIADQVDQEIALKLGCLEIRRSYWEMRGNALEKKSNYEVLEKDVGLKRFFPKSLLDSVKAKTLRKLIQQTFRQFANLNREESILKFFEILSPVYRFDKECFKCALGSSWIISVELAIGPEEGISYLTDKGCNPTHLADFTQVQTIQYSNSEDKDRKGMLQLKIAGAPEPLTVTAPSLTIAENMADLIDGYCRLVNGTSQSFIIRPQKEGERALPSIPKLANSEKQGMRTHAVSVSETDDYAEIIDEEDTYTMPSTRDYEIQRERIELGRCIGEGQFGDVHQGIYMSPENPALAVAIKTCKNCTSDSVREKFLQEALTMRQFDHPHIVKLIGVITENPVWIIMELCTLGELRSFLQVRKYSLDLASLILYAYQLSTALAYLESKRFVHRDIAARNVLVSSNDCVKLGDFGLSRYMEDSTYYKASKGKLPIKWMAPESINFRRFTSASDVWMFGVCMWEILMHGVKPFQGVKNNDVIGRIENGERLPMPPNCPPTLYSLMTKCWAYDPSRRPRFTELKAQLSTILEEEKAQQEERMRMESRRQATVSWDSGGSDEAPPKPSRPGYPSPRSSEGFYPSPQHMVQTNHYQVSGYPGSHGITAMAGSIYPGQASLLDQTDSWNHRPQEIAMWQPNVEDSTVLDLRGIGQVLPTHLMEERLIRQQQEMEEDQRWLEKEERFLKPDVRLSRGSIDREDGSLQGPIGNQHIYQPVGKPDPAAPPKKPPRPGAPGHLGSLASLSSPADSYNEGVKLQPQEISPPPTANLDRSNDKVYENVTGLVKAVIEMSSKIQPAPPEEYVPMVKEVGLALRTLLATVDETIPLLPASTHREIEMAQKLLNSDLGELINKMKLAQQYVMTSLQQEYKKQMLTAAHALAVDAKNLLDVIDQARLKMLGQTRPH

[12] = tested on: Fibrinogen (Alexa647-labelled); test: fibrinogen binders on compound microarrays, profiling panel, artefact control for SMM control-protein annotation, biochemical, small-molecule microarray, 635/667 nm fluorescence (AID 1131); details: fibrinogen-A647 binding fluorescence, higher = more signal;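 further: z-score merges 667 nm fluorescence with per-spot signal-to-noise over triplicate slides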
[13] = target: Follistatin (Homo sapiens) (UniProt P19883); test: follistatin binders on small-molecule microarrays, primary screen, biochemical, small-molecule microarray, 635/667 nm fluorescence (AID 1132); details: FST binding, 635 nm fluorescence, higher = more signal
Chain of Follistatin (Homo sapiens) (P19883 whole entry, looked up): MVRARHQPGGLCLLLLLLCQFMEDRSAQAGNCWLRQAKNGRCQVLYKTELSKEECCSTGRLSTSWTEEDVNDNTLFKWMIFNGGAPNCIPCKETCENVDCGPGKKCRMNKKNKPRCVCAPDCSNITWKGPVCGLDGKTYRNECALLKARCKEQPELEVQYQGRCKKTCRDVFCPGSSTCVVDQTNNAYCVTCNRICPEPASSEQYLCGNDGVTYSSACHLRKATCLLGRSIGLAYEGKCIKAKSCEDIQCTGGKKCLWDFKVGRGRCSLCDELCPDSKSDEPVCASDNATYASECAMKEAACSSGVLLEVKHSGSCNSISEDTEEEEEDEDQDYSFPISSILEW

[14] = target: Fibroblast growth factor 2 (Homo sapiens) (UniProt P09038); test: FGF2 binders on small-molecule microarrays, primary screen, biochemical, small-molecule microarray, 635/667 nm fluorescence (AID 1133); details: small-molecule microarray binding, FGF2, fluorescence 635/667; higher = more signal
Chain of Fibroblast growth factor 2 (Homo sapiens) (P09038 whole entry, looked up): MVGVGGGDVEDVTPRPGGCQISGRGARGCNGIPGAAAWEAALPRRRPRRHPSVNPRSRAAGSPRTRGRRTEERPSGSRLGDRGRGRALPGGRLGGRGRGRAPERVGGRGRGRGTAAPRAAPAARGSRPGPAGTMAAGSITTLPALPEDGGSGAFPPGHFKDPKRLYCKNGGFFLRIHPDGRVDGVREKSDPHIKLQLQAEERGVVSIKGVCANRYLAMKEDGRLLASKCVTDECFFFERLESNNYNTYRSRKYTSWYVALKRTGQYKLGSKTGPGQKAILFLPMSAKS

[15] = mitochondrial membrane potential change in A549 cells, profiling panel, cell-based, JC-1 fluorescence, basal, 24 h, 100 nL (AID 1138); details: higher = more signal;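 further: A549 lung adenocarcinoma cells under basal conditions with no added stimulus; test concentration not given here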
Lefty1 = Lefty1 binders on small-molecule microarrays, primary screen, biochemical, small-molecule microarray, 635/667 nm fluorescence (AID 1139); details: small-molecule microarray binding, fluorescence 635/667; higher = more signal
[16] = tested on: wheat germ agglutinin (Triticum aestivum), Alexa647-labelled; test: wheat germ agglutinin binders on compound microarrays, profiling panel, artefact control for SMM control-protein annotation, biochemical, small-molecule microarray, 635/667 nm fluorescence (AID 1140); details: WGA-A647 binding, 635 nm fluorescence, higher = more signal;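 further: score merges 667 nm feature emission with signal to noise over triplicate slides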
[17] = target: Luciferin 4-monooxygenase (Photinus pyralis) (UniProt P08659); test: firefly luciferase enzyme inhibitors, primary screen, biochemical, luminescence, purified enzyme, 2006 set (AID 1141); details: SteadyGlo luminescence, 30 min, higher = more signal, called active from +8 up or from −8 down;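 further: cell-free assay with purified firefly luciferase at 100 ng per well in PBS; test concentration not given here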
Chain of Luciferin 4-monooxygenase (Photinus pyralis) (P08659 whole entry, looked up): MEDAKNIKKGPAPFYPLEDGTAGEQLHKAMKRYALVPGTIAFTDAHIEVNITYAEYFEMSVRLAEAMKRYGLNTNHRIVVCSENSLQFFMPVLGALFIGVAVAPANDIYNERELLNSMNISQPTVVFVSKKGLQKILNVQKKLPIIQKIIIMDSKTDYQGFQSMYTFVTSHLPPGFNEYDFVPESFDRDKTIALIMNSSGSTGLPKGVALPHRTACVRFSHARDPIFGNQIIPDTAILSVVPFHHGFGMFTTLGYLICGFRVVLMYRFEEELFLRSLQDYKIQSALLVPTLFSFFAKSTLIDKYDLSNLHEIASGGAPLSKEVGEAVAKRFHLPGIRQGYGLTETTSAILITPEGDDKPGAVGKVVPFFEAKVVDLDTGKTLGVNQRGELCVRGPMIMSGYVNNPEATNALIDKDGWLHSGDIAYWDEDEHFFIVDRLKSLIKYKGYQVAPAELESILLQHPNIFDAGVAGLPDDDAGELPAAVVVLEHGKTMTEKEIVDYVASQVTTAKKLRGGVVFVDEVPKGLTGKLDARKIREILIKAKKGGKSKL

Row | Compound | composite z-score (Albumin (Bos taurus)) | composite Z-score [1] | composite z-score [2] | composite z-score [3] | composite z-score [4] | composite z-score [5] | composite z-score [6] | composite z-score (Sam68 (KHDRBS1)) | composite z-score [7] | composite z-score [8] | composite z-score [9] | composite z-score [10] | composite z-score [11] | composite z-score [12] | composite z-score [13] | composite z-score [14] | z-score [15] | composite z-score (Lefty1) | composite z-score [16] | z-score [17]
1 | CC(C)(C)N1CC=CC23O[C@@H]4C=CCOC(=O)[C@@H]4[C@H]2C(=O)N(CCO)[C@@H]3C1=O (stereo not given in full) | 0.439 | 0.256 (inactive) | -0.446 | -0.196 | 0.671 | 1.95 | -0.719 | -0.738 | -2.63 | -0.634 | 1.6 | -0.539 | -0.747 | -2.09 | -0.262 | -1.36 | 0.257 | -0.0106 | -0.155 | -0.387 (inactive)
2 | CC1CC/C=C\[C@H]2OC34C=CCN(Cc5ccccc5)C(=O)[C@H]3N(CCCCCCO)C(=O)[C@@H]4C2C(=O)O1 (stereo not given in full) | 0.434 | -0.213 (inactive) | -0.383 | -0.133 | 0.895 | 0.42 | 0.718 | -0.957 | -0.993 | -1.45 | 0.607 | -0.415 | -0.28 | -1.31 | -0.909 | -0.808 | 0.856 | -0.869 | -0.51 | -1.51 (inactive)
3 | [N-]=[N+]=Nc1ccccc1[C@H]1OC(c2ccc(OCCCO)cc2)=N[C@@]1(Cc1ccccc1)C(=O)NCC(O)CO (stereo not given in full) | 0.793 | 0.0774 (inactive) | 0.0372 | -0.174 | 0.444 | 3.2 | -0.142 | 0.495 | -0.832 | 0.962 | 1.67 | 1.21 | 0.0145 | 0.959 | 1.06 | -0.551 | 0.586 | -0.498 | 0.966 | -5.02 (inactive)
4 | C#CCN1[C@@H](Cc2ccccc2)C(=O)O[C@H](Cc2ccccc2)[C@@H]1/C=C/C1CC1 | -0.215 | 0.196 (inactive) | 0.0999 | -0.126 | 0.486 | 0.92 | -0.103 | 0.713 | 0.646 | -0.741 | 1.3 | 1.01 | 0.0423 | -0.287 | 1.27 | 0.43 | 4.04 | 1.1 | 0.884 | -0.415 (inactive)
5 | C=C(CCCC)C(=O)CC[C@@H](OC(=O)c1ccccc1-c1ccccc1C(=O)O)c1ccccc1OCCO | 0.269 | -0.136 (inactive) | -0.207 | -0.14 | 0.626 | -0.467 | 0.712 | 0.523 | 0.492 | 1.05 | 0.397 | 0.421 | -0.104 | 0.017 | 1.02 | 0.906 | 0.916 | 1.2 | -0.191 | -1.31 (inactive)
6 | COC(=O)c1cccc([C@H]2OC(=CC(=O)OC(C)C)C[C@@H](c3cccc(C(=O)OC)c3)O2)c1 | 0.937 | 0.587 (inactive) | 0.455 | -0.118 | 0.745 | 1.78 | 0.93 | 1.29 | -0.338 | 1.2 | 1.51 | 1.24 | 1.09 | 1 | 1.11 | 0.748 | -0.562 | 0.679 | 0.961 | -1.74 (inactive)
7 | COCCOC(=O)N1C(=O)[C@@]2(c3cc(C#CCNC(N)=O)ccc31)[C@H](C(=O)Nc1nc3ccccc3s1)[C@H]1C(=O)O[C@H](c3ccccc3)[C@H](c3ccccc3)N1[C@@H]2c1ccccc1OCCO | 0.074 | -0.523 (inactive) | 0.0306 | -0.0432 | 0.47 | 1.17 | 0.151 | 0.975 | 1.23 | 1.04 | -0.218 | 0.423 | 0.553 | 0.749 | 1.48 | 1.61 | -1.79 | 1.39 | 0.489 | -2.69 (inactive)
8 | N#Cc1ccc(-c2cccc(=O)o2)cc1 | 0.341 | -0.0662 (inactive) | 0.0426 | -0.0928 | 0.0483 | 0.365 | -0.0816 | 0.808 | 0.252 | 0.411 | 0.212 | 0.651 | 0.111 | 0.474 | 0.268 | 0.185 | -0.119 | 0.249 | 0.48 | 1.68 (inactive)
9 | COc1ccc([Si](C)(C)[C@@H]2[C@@H](CC(=O)N3Cc4ccccc4C[C@H]3CO)O[C@]3(C(=O)N(Cc4cccc(N5CCOC5=O)c4)c4ccccc43)[C@H]2C)cc1 | -0.699 | 0.844 (inactive) | 0.0016 | -0.117 | 0.038 | 0.479 | 0.333 | 1.1 | 1.32 | 0.844 | 1.23 | 0.402 | 0.0975 | 0.0735 | 1.41 | 1.4 | -0.661 | 1.54 | -0.244 | 0.274 (inactive)
